The values below come from PubChem BioAssay AID492967 (ICCB-Longwood Screening Facility, Harvard Medical School, 2010).

About 320 (0.23%) of roughly 140,000 compounds were called active. The sample as a whole holds a higher share of actives than the screen did. Values without a mark were called inactive. No stated cut-off is given here; in the data, active means z-score mostly below about -2.9 (no sharp cut-off); inactive means mostly above about -1.9.

The experiment concerns CapD gamma-glutamyltranspeptidase (Bacillus anthracis Ames Ancestor). Briefly: inhibition of CapD gamma-glutamyltranspeptidase – biochemical, fluorescence intensity, primary screen (AID 492967). As to conditions: purified CapD enzyme, fluorescence intensity read-out; stronger effect = lower value.
Take `Cc1cc(C)nc(N2CCN(C(=O)C(C)(C)C)CC2)n1`: the z-score is -0.02.

`O=C(OC1CCCCC1=O)c1ccc(O)cc1` (centres undefined): the z-score is -0.295.

As to `CC1(C)c2ccccc2N2CCC(=O)NC21/C=C/c1cccnc1` (centres undefined), the z-score was 0.115.

On to `CC(C)Oc1ccccc1C(N)=O`, for which the z-score was -0.285.

On to `O=c1cc(CO)oc(C(Nc2cccc(C(F)(F)F)c2)c2ccccn2)c1O` (centres undefined), for which the z-score was -6.66 (active).

`O=C(COc1ncn(-c2ccccc2)n1)N/N=C/c1cc(OCc2ccccc2)cc(OCc2ccccc2)c1`: the z-score is -1.07.

`CC(C)NC(=O)CN1CCN(S(=O)(=O)c2cc(Cl)ccc2Cl)CC1`: the z-score was -0.36.

Take `COc1ccc(OC)c(/C=N/NC(=O)c2cn(C)c3ccccc23)c1`: the z-score is 14.4.

Turning to `CC1CCc2c(sc(NC(=O)c3sc4ccccc4c3Cl)c2C(=O)OC(C)C)C1` (centres undefined), the z-score was -0.045.

Turning to `CCOC(=O)C1=C(C)NC(C)=C(C(=O)OCC)C1c1cn(-c2ccccc2)nc1-c1ccc(F)cc1`, the z-score is 3.54.

`NC(=S)c1ccc(-c2csnn2)cc1`: the z-score is -0.465.

For `CCC(C)c1ccc(N2C(=O)C=CC2=O)cc1` (centres undefined), the z-score was -0.045.

As to `Nc1ccc2c(c1)C/C(=C\c1ccco1)C2=O`, the z-score is -3.17.

For the compound `Nc1ccc(C(=O)Nc2nc3ccc(NC(=O)c4ccccc4)cc3s2)cc1`, the z-score is 13.6.

Take `O=C(O)CCCN1C(=O)/C(=C2\SC(=S)N(CCCC(=O)O)C2=O)SC1=S`: the z-score is 1.03.

For `Cc1c(NS(=O)(=O)c2ccc3c(c2)C(=O)c2ccccc2C3=O)c(=O)n(-c2ccccc2)n1C`, the z-score was -0.465.

As for `CN(Cc1ccccc1)C(=O)Cn1ncc2c3ccccc3n(Cc3ccccc3F)c2c1=O`, the z-score was 0.685.

For the compound `COc1ccc2nc(SCC(=O)Nc3cc(NC(=O)CSc4nc5ccc(OC)cc5[nH]4)cc(C(=O)O)c3)[nH]c2c1`, the z-score was -1.48.

In the case of `COc1cc2c(cc1OC)C(c1ccc(Cl)cc1)NC(=O)C2` (centres undefined), the z-score is -0.115.

Regarding `O=C(OCC(=O)N1CCCCC1)c1ccc(OC(F)(F)F)cc1`, the z-score was 0.135.

In the case of `CC1(C)CC2(CCCN(CC#N)C2)CCS1` (centres undefined), the z-score is 0.425.

Turning to `C=CCN1CCN(C(=O)C2CC2)CC1`, the z-score is 0.655.

In the case of `CCO/C=C1\SC(=S)N(Cc2ccccc2)C1=O`, the z-score is -0.945.

With `O=C1C2C3c4ccccc4C(c4ccccc43)C2C(=O)N1c1ccccc1Cl` (centres undefined), the z-score is 0.425.

With `CC1=NN(c2ccccc2)C(=O)CC1`, the z-score is 0.205.

Regarding `O=C(CN1C(=O)CC(c2ccccc2)Sc2ccccc21)NCc1ccccc1` (centres undefined), the z-score was -0.28.

As for `Cc1cccc(N2CCN(C(=O)c3cccc(N4C(=O)C5C6C=CC(C6)C5C4=O)c3)CC2)c1C` (centres undefined), the z-score is -0.42.

On to `O=C1CCc2ccccc2CN1`, for which the z-score was 0.13.

Consider `COc1ccccc1C1CCN(C(=O)c2ccccc2C(F)(F)F)CC1`, for which the z-score was 0.315.

Regarding `COc1ccc(C2Nc3ccccc3C(=O)N2c2ccccc2)cc1CSc1nc2ccccc2s1` (centres undefined), the z-score is 34.5.

For `CC(C)(C)C(=O)N(Cc1cccnc1)Cc1ccc(Cl)cc1Cl`, the z-score is -0.865.

As for `O=C1NC(=S)N/C1=C/c1cc(I)cc(I)c1O`, the z-score was -0.725.

For the compound `Cc1ccccc1Cn1c(CCNC(=O)C(C)(C)C)nc2ccccc21`, the z-score was -0.49.

For `CCOc1ccc(CCNC(=O)c2nnc(-c3cccnc3)o2)cc1OCC`, the z-score was 0.25.

For the compound `Oc1c(Br)cc(Br)cc1C=Nc1ccc(Oc2ccc(Cl)cc2)cc1`, the z-score is -1.07.

In the case of `O=C(CSc1nc2ccc(Br)cc2c(=O)n1-c1ccccc1)NCc1ccco1`, the z-score was 0.585.

For the compound `C=CCn1c(=S)sc2c(SCC(=O)N3CCc4ccccc43)ncnc21`, the z-score is 1.31.

As to `CCCCCNC(=O)c1ccc2c(c1)[nH]c(=S)n1c3ccccc3nc21`, the z-score is -0.3.

For `COc1ccc(OC)c(-n2c(=S)[nH]c3cc(C(=O)Nc4ccc(OC)c(OC)c4)ccc3c2=O)c1`, the z-score is -1.08.

As to `O=C(c1ccccc1)C(O)c1c[nH]c2ccccc12` (centres undefined), the z-score was 0.51.

Consider `ClCCOc1nc(N2CCOCC2)nc(N2CCOCC2)n1`, for which the z-score is -0.68.

As to `NC(=O)CCc1cn(-c2ccccc2)nc1-c1ccccc1`, the z-score is -0.045.

Turning to `CCOC(=O)C1C(=O)CN(c2ccccc2)C1=O` (centres undefined), the z-score is 2.06.

Regarding `C=CCN(C(=O)c1ccc(N2CC3CC(C2)c2cccc(=O)n2C3)c(NC(=O)c2ccc(OC)cc2)c1)c1ccccc1` (centres undefined), the z-score is -0.49.

Regarding `COc1cccc(N/C(SCc2c(F)cccc2Cl)=C(/C#N)C(=O)NCc2ccccc2)c1`, the z-score was -0.425.

Turning to `CCOC(=O)c1cc2cccnc2nc1C`, the z-score is -0.34.

For the compound `COc1ccc(CN2C(=O)CC(C(=O)Nc3ccc(F)cc3)SC2=Nc2ccccc2)cc1` (centres undefined), the z-score was -0.02.

With `C=CCNC(=S)Nc1ccn(Cc2ccccc2C)n1`, the z-score was -0.535.

On to `COc1ccc(C(=O)NNC(=O)C2CCN(c3ccc(C(F)(F)F)cn3)CC2)cc1`, for which the z-score is 3.11.

`Cc1ccc(-c2n[nH]c3c2C(c2ccccc2F)N(c2ccc(F)cc2)C3=O)cc1` (centres undefined): the z-score is -0.525.

As for `CCOC(=O)CC(=O)CSc1nc2c(sc(=S)n2CCc2ccccc2)c(=O)n1Cc1ccco1`, the z-score is 0.52.

Regarding `C=CCn1cc(C=C2C(=O)N(C)C(=S)N(C)C2=O)c2ccccc21`, the z-score is 3.29.

`CCOc1cc(/C=C2\SC(=S)N(C(C)C(=O)O)C2=O)ccc1O` (centres undefined): the z-score is -2.57.

Take `CCOC(=O)c1ccc(N2N=C(C(F)(F)F)/C(=C/c3cc(Cl)c(O)c(OC)c3)C2=O)cc1`: the z-score is -0.22.

On to `O=C(c1ccc(C(F)(F)F)cc1)N1CCC(c2nnc(-c3ccccc3)o2)CC1`, for which the z-score was -0.12.

For `O=C(O)c1cc2c(s1)CS(=O)(=O)C2`, the z-score is -3.92 (active).

`Cc1nc(Nc2ccc(S(N)(=O)=O)cc2)nc(Nc2ccc(S(N)(=O)=O)cc2)c1Br`: the z-score is -0.56.

As for `COc1cc(Br)c(C2C(C(=O)OCCOc3ccccc3)=C(C)NC3=C2C(=O)CCC3)cc1OC` (centres undefined), the z-score was 22.1.

Turning to `COC(=O)Nc1c(C)n(C)n(-c2ccccc2)c1=O`, the z-score is 0.115.

Regarding `O=C(OCCN1C(=O)c2ccccc2C1=O)c1ccc(Cl)cc1`, the z-score was 0.395.

Turning to `COc1ccc(CCNC(=O)CCC(=O)Nc2nc(-c3cc4ccccc4oc3=O)cs2)cc1OC`, the z-score is 0.27.

For `CCOC(=O)N/N=C1/c2ccccc2C2(O)NC(=O)NC12O` (centres undefined), the z-score was 0.15.

As to `O=C(O)c1cc2ccccc2c(=O)s1`, the z-score is 0.97.

As to `Cc1ccc(C(=O)N/C(=C\c2ccccc2)C(=O)Nc2c(C)n(C)n(-c3ccccc3)c2=O)cc1`, the z-score is -0.355.

Turning to `COC(=O)c1c(NC(=O)c2c(-c3c(Cl)cccc3Cl)noc2C)sc2c1CCCC2`, the z-score is -0.55.

Consider `O=C(NCCO)c1ccc(/C=N/O)nc1`, for which the z-score is 0.075.

`Cc1ccc(NC(=O)c2ccccc2N)cc1C`: the z-score was 29.

Consider `COc1cc(C(=O)Nc2c3c(nn2-c2cccc(C)c2C)CS(=O)(=O)C3)cc(OC)c1OC`, for which the z-score is 0.345.

In the case of `CCC(=O)NCCc1nc2ccccc2n1CC`, the z-score was -0.29.

On to `CN(c1ncnc2c1nc1n2CCCCC1)C1CCCCC1`, for which the z-score was 0.88.

In the case of `CN1C(=O)C(=Cc2cn(CC(=O)NCc3ccco3)c3ccccc23)C(=O)N(C)C1=O`, the z-score is -0.57.

Take `FC(F)(F)C1=CC=NCCN1`: the z-score was -4.38 (active).

As for `CCn1c2ccccc2c2cc(CN3CCN(C(=O)c4ccccc4OC)CC3)ccc21`, the z-score was 14.

Regarding `O=C(/C=C/c1cn(-c2ccccc2)nc1-c1ccc(F)cc1)NCc1cccnc1`, the z-score was 2.33.

On to `COc1ccc(S(=O)c2ccccc2C(=O)O)cc1` (centres undefined), for which the z-score was 0.375.

As to `COc1ccc(CSc2nc(N)nc(-c3cccs3)c2C#N)cc1`, the z-score is 3.26.

Turning to `CC(C)C(O)(C(=O)OC[C@@H]1CC[N+]2([O-])CCC[C@@H]12)C(C)O` (some centres undefined), the z-score was 0.78.

Turning to `COc1ccc(C2CC(=O)C3=C(C2)Nc2ccc4ccccc4c2C3c2ccc3c(c2)OCO3)cc1` (centres undefined), the z-score was 1.5.

Regarding `CCN1CCN(CCNC(=O)c2ccc(NC(=O)C3=CSCCO3)cc2)CC1`, the z-score is -0.9.

Consider `COc1ccc(C(=O)N2CCN(C(=O)OCc3ccc(SC(F)(F)F)cc3)CC2)cc1F`, for which the z-score is 0.325.

`CC(=O)c1cc(Cl)cc(Cl)c1OC(=O)c1c(-c2c(Cl)cccc2Cl)noc1C`: the z-score was -0.58.

Turning to `CC(C)(C)OC(=O)/N=C(\N)N(CCCC(NC(=O)OC(C)(C)C)C(=O)NCc1cccs1)C(=O)OC(C)(C)C` (centres undefined), the z-score was -0.295.

With `CC12CCC(C(=O)O)(CC1=O)C2(C)C` (centres undefined), the z-score was -0.19.

In the case of `O=C(COC(=O)c1ccccc1)Nc1ncc(Cl)cc1Cl`, the z-score is 0.31.

For `CCC1CCCCN1C(=O)CSc1ccc(C)cc1` (centres undefined), the z-score is -0.23.

Take `CCCC(C(=O)O)N1C(=O)/C(=C/c2ccc(O)c(OCC)c2)SC1=S` (centres undefined): the z-score was -7.48 (active).

Consider `CCN1C[C@]2(OC(=O)c3ccccc3NC(C)=O)CC[C@H](OC)[C@@]34C2C[C@@H]([C@@H]13)[C@@]1(O)C[C@H](OC)[C@H]2CC4[C@]1(O)[C@H]2OC` (some centres undefined), for which the z-score is 7.48.

`O=C(NCCc1ccccc1)c1cc2c(s1)CS(=O)(=O)C2`: the z-score was 0.17.

With `CC1CCC(C(C)C)C(OCC(O)CN2CCN(c3ccccc3)CC2)C1` (centres undefined), the z-score was 0.045.

As to `CCOc1cc(/C=C2\SC(=S)N(c3c(C)n(C)n(-c4ccccc4)c3=O)C2=O)ccc1O`, the z-score was -1.1.

`O=C(O)CC(CC(=O)Oc1ccccc1N1CCCC1)c1ccccc1` (centres undefined): the z-score was -0.435.

`O=C(CSc1ccc(Cl)cc1)N1CCC(C(F)(F)F)CC1`: the z-score is 0.56.

Consider `O=C(c1ccc(Cn2c(=S)[nH]c3ccc(Br)cc3c2=O)cc1)N1CCN(C(=O)c2ccco2)CC1`, for which the z-score was 0.025.

As for `COc1cccc(C(=O)c2cc3ccc(O)cc3oc2=O)c1`, the z-score is -6.04 (active).
